A selection: hits, their analogues and other compounds. The true share with any hit is near 8.8%.
ALDH1A1 block = blocks purified human ALDH1A1 activity | P00352 | Purified ALDH1A1, NADH fluorescence, propionaldehyde substrate | Potency, µM (top dose mostly 75.3 µM), hits mostly inhibitors | 220,000 tested, 7.3% active; active = well fitted inhibition curve with a large enough effect, not every such curve was filed as active; inconclusive = small, poorly fitted or top-dose-only effect, or another doubt; inactive = no such curve, though single readings can be large or run the other way
Target sequence (P00352 whole entry, looked up): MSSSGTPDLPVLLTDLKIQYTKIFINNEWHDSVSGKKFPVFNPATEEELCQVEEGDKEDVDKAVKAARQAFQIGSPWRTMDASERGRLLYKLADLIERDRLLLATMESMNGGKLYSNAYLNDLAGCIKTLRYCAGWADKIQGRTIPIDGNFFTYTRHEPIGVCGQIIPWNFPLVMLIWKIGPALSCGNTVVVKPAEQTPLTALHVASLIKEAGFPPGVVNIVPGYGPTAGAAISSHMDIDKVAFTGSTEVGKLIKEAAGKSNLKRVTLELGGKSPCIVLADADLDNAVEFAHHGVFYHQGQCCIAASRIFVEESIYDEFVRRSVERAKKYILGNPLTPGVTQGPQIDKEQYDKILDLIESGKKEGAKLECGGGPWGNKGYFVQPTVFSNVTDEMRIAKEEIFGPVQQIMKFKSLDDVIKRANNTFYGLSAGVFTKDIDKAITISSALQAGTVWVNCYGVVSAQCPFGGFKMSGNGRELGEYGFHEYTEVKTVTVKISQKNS
HPGD block = blocks human HPGD enzyme activity | P15428 | purified HPGD, NADH fluorescence kinetic, PGE2 substrate | Potency, µM, usual class: inhibitors | 150,000 tested, 4.3% active | AID 894; active = well fitted inhibition curve with a large enough effect, not every such curve was filed as active; inconclusive = small, poorly fitted or top-dose-only effect, or another doubt; inactive = no such curve, though single readings can be large or run the other way
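20 nM HPGD preincubated 15 min at room temperature with compound in 50 mM Tris-HCl pH 8, 0.01% Tween 20. Started with 1 mM NAD+ and 30 uM prostaglandin E2; NADH fluorescence (360/450 nm) read 5 times over 30-s intervals, last minus first.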
HTT aggregate = mutant huntingtin aggregation inhibition; PC12 HttQ103-GFP aggregates, Acumen cytometry, 40 h; Potency, µM (doses to about 46.1 µM), actives largely listed as inhibitors; AID 1688; 220,000 tested, 1.1% active; also: nearly all actives have a fitted effect of over 60% in size
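PC12/HTTQ103-GFP, ecdysone-inducible; teb 100 nM; cpd qHTS titration; GFP aggregates read on laser cytometer, Ex 488/Em 500-530 nm.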
HTT cytoprotect = cytoprotection in Huntington HTT-Q103 PC12 cell model. PC12 HTT-Q103 induced, cytoprotection, ATP luminescence, 40 h. Potency, µM (highest dose often 56.4 µM), most hits filed as activators. 230,000 tested, 0.14% active. AID 1471; also: nearly all actives have a fitted effect of over 45% in size
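Huntington model: PC12 line, ecdysone-inducible HTTQ103 exon1–GFP, tebufenozide 100 nM. Test articles in a dose series. Endpoint luminescence from cellular ATP.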
LMNA splice mod = LMNA splicing modulation. Potency, µM (doses to about 46.1 µM), usual class: inhibitors. 200,000 tested, 0.01% active. HeLa LMNA splicing GFP/RFP minigene ratio, 48 h; active = well fitted inhibition curve with a large enough effect in the signal ratio, with a control signal flat, not every such curve was filed as active; inconclusive = small, poorly fitted or top-dose-only effect, or effect the other way, or a change in a side signal; the % refers to the signal ratio
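S3 HeLa stable clones carrying a lamin A-EGFP splicing minigene plus DsRed2 were seeded at 600 cells/well in Opti-MEM with 2% FBS, pin-dosed and incubated 48 h at 37°C. Acumen cytometry (488 nm) gave the GFP/RFP total-intensity ratio.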
A number is an active result; [ ] = dose if it differs, or a comment. Unless noted, calls follow the shape of the dose curve; as a rule, active = well fitted curve in the direction sought with a large enough effect; inconclusive = small, poorly fitted or top-dose-only effect, or another doubt; inactive = no such curve, though single readings can be large; an effect the other way counts as inactive or inconclusive.

Screening Cc1nc(CNS(=O)(=O)c2cc(C)c(C)cc2C)cs1 returned ALDH1A1 block 13µM, HPGD block inactive, HTT aggregate inactive, HTT cytoprotect inactive[10 µM] and LMNA splice mod inactive.
CN(C)S(=O)(=O)Oc1cccc(C(=O)Nc2ccc([N+](=O)[O-])cc2)c1 was read as ALDH1A1 block 4.47µM, HTT aggregate inconclusive, HTT cytoprotect inactive and LMNA splice mod inconclusive.
`O=C(O)c1ccccc1NS(=O)(=O)c1cccc2cccnc12` gave ALDH1A1 block inactive, HPGD block inactive, HTT aggregate inactive, HTT cytoprotect inactive and LMNA splice mod inactive.
CNC(=O)[C@H]1O[C@@H](n2cnc3c(N)ncnc32)[C@H](O)[C@H]1O was read as ALDH1A1 block inactive, HPGD block inactive and LMNA splice mod inactive.
CC(C)CCNC(=O)C1CCC(CNc2c(N3CCCC3)c(=O)c2=O)CC1 (configuration not stated) was read as HTT aggregate inactive[9.22 µM] and HTT cytoprotect inactive[10 µM].
For N#CN(Cc1ccccc1)Cc1ccccc1 the results were ALDH1A1 block 40µM, HTT aggregate inactive[9.22 µM] and HTT cytoprotect inactive[10 µM].
`O=C(C/C=N\OCc1ccc([N+](=O)[O-])cc1)Nc1ccc(F)cc1F` gave ALDH1A1 block inactive, HTT aggregate inactive, HTT cytoprotect inactive[10 µM] and LMNA splice mod inactive.
For COc1ccc(OCC2c3cc(OC)c(OC)cc3CCN2C(=O)COc2ccc(Cl)cc2Cl)cc1 (configuration not stated) the results were LMNA splice mod inactive.
O=C(NC1CCCC1)C1CCN(c2nccs2)CC1 was read as ALDH1A1 block inactive, HPGD block 14µM, HTT aggregate inactive, HTT cytoprotect inactive[10 µM] and LMNA splice mod inactive.
For O=C(Nc1cccc(-c2nc3cccnc3s2)c1)c1ccco1 the results were ALDH1A1 block inactive, HPGD block inactive, HTT aggregate 16µM, HTT cytoprotect inactive and LMNA splice mod inactive.
`COc1cccc(Cn2c(=O)c(-c3cc(F)cc(F)c3)nc3cnc(N(C)C)nc32)c1` gave ALDH1A1 block inconclusive, HTT cytoprotect inactive and LMNA splice mod inactive.
Cc1cccc(NC(=S)NNC(=O)c2ccc3c(c2)OCO3)c1 was read as ALDH1A1 block inconclusive, HPGD block inactive, HTT aggregate inactive and LMNA splice mod inactive.
O=C(Nc1cccc(-n2cnnn2)c1)c1ccco1 was read as ALDH1A1 block 40µM, HPGD block inactive, HTT aggregate inactive, HTT cytoprotect inactive[10 µM] and LMNA splice mod inactive.
Screening CC1=CC(=O)C2=C(C)C[C@H](OC(=O)Cc3ccccc3)C3[C@H](OC(=O)[C@H]3C)C12 (some centres not stated) returned ALDH1A1 block inconclusive, HPGD block inactive and HTT cytoprotect inactive.
Cc1ccc(NC(=S)NNC(=O)c2ccc(N3CCOCC3)c([N+](=O)[O-])c2)cc1C was read as ALDH1A1 block 4µM, HPGD block inactive, HTT aggregate inactive, HTT cytoprotect inactive[10 µM] and LMNA splice mod inactive.
For CCOc1ccc(S(=O)(=O)Nc2cccc(-c3ccc(N4CCCC4)nn3)c2)cc1 the results were LMNA splice mod inactive.
`Cc1c(C(=O)NCc2ccc(F)cc2)sc2nc3n(c(=O)c12)CCC3` gave LMNA splice mod inactive.
O=C(CSCc1ccccc1)Nc1ccc(F)cc1F was read as ALDH1A1 block 24µM, HTT aggregate inactive and HTT cytoprotect inactive.
CC(C)=CCC/C(C)=C/C=C/C(C)=C/C=C/C(C)=C/C=C/C=C(C)/C=C/C=C(C)/C=C/C=C(\C)CCC=C(C)C was read as HTT aggregate inactive, HTT cytoprotect inconclusive and LMNA splice mod inconclusive.
For COc1cc(NC(=S)NCc2ccco2)cc(OC)c1 the results were ALDH1A1 block inconclusive, HPGD block inconclusive, HTT aggregate inactive, HTT cytoprotect inactive[10 µM] and LMNA splice mod inactive.
For CCOc1ccc(-n2c(=S)sc3c(=O)[nH]c(SCC(=O)N4CCC(C)CC4)nc32)cc1 the results were ALDH1A1 block inactive, HPGD block inactive, HTT aggregate inactive, HTT cytoprotect inactive and LMNA splice mod inactive.
Screening CCn1c(=S)[nH]c2scc(-c3cccs3)c2c1=O returned ALDH1A1 block 14µM, HTT aggregate inconclusive, HTT cytoprotect inactive[10 µM] and LMNA splice mod inactive.
O=C(CC(SCCO)c1ccc(F)cc1)c1ccco1 (configuration not stated) was read as ALDH1A1 block 28µM, HPGD block inactive, HTT aggregate inactive, HTT cytoprotect inactive and LMNA splice mod inconclusive.
Screening Cn1cccc1CC(=O)N/N=C/c1cccc2ccccc12 returned ALDH1A1 block inconclusive, HPGD block 16µM, HTT aggregate inactive, HTT cytoprotect inactive[10 µM] and LMNA splice mod inactive.

Screening data: PubChem, National Center for Advancing Translational Sciences (NCATS)
